The record followed here is PubChem BioAssay (EPA / NIEHS).

The source made the active and inactive calls. Rule for the calls: active = hit-call score of the fitted dose curve at least 0.9, where 1 is the maximum; inactive = score below 0.9.

This assay in a line: ATG_PXRE_CIS: Attagene CIS-FACTORIAL HepG2 Assay for human Pregnane X Receptor Element (PXRE) (AID 2282957). Conditions: HepG2 Attagene CIS-FACTORIAL PXRE reporter, mRNA; actives raise or lower the signal. On the procedure:
ATG_CIS is a cell-based, multiplexed-readout assay that uses HepG2, a human liver cell line, with measurements taken at 24 hours after chemical dosing in a 24-well plate.ATG_PXRE_CIS is one of 52 assay component(s) measured or calculated from the ATG_CIS assay. It is designed to make measurements of mRNA induction, a form of inducible reporter, as detected with fluorescence intensity signals by Reverse transcription polymerase chain reaction (RT-PCR) and Capillary electrophoresis technology.Data from the assay component ATG_PXRE_CIS was analyzed into 1 assay endpoint. This assay endpoint, ATG_PXRE_CIS, was analyzed with bidirectional fitting relative to DMSO as the negative control and baseline of activity. Using a type of inducible reporter, measures of mRNA for gain or loss-of-signal activity can be used to understand the reporter gene at the transcription factor-level as they relate to the gene NR1I2. Furthermore, this assay endpoint can be referred to as a primary readout, because this assay has produced multiple assay endpoints where this one serves a reporter gene function. To generalize the intended target to other relatable targets, this assay endpoint is annotated to the nuclear receptor intended target family, where the subfamily is non-steroidal.
Human liver HepG2 cells are transiently transfected with multiple reporter transcription units (MRTUs) in 6-well plates using FuGene 6 reagent (Roche; 3 ml FuGene/1 mg DNA). The MRTU constructs are regulated by a cis-regulating element (promoter). […] A major difference between the CIS and TRANS system is that in CIS activities of endogenous TFs are measured, whereas the TRANS assay evaluates changes in activities of exogenous, chimeric NR-Gal4 proteins. […] At the end of 24 hour incubation, total RNA was isolated using TriZol reagent (Invitrogen). The isolated RNA is then reverse-transcribed using oligo(dT) primer and Mo-MLV reverse transcriptase (Invitrogen) with DNAse I (Ambion) treatment for 30 min. The one-tenth of the produced cDNA was amplified by PCR using Taq DNA polymerase (Invitrogen) and two reporter sequence-specific primers. The PCR products were fluorescently labeled by primer extension with 6-arboxyfluorescein (6-FAM) 5'-labeled reporter sequence-specific primer (2 min at 95 C, 20 s at 68 C and 10 min at 72 C) and these products were digested with 5U of HpaI (New England Biolabs) for 2h at 37 C. The fragments were purified using Qiaquick PCR columns (Qiagen), analyzed on an ABI 3130xL genetic analyzer (Applied Biosystems) with peak positions identified by using a set of X-rhodamine (ROX)-labeled MapMarker1000 molecular weight standards (BioVentures). The raw capillary electrophoresis data was processed using Attagraph software (Attagene).
For orientation: AC50 means the concentration giving half of the maximal activity seen. Regarding `COC(=O)c1ccc(C)cc1`, the AC50 was 11.1 µM (active). Consider `c1ccc2c(c1)c1cccc3ccc4cccc2c4c31`, for which the outcome was inactive.

Turning to `O=C(O)c1cn(-c2ccc(F)cc2)c2cc(N3CCNCC3)c(F)cc2c1=O`, the compound was classed as inactive. Regarding `CCOc1ccccc1OCC`, the half-maximal activity concentration (AC50) was 24.9 µM (active). Consider `CNCCCC12CCC(c3ccccc31)c1ccccc12`, for which the result was inactive. Regarding `Cc1ccc(C=O)cc1`, the compound was classed as inactive. With `CC1=CCC2C(C1)C2(C)C` (stereo not given), the AC50 is 6.95 µM (active). Take `CCCCCCC#CC(=O)OC`: the AC50 was 30.5 µM (active). For the compound `Cc1ccc2sc3cccc(C)c3c2c1`, the compound was called inactive. Still for that read-out and setting: for `COC(C(=O)O)c1ccccc1` (stereo not given) the value was “inactive”. In the case of `O=CCCc1ccccc1`, the AC50 was 23.6 µM (active).

On to `OCc1cccnc1`, for which the outcome was inactive. For `Cc1ccc(C(=O)c2cc(O)c(O)c([N+](=O)[O-])c2)cc1`, the AC50 is 27.5 µM (active). As for `CCCCCCOC(=O)CCCCC`, the compound was classed as inactive. As for `C#C[C@]1(O)CC[C@H]2[C@@H]3CCC4=Cc5oncc5C[C@]4(C)[C@H]3CC[C@@]21C`, the AC50 was 8.09 µM (active).

Consider `CCCC(=O)C(C)=O`, for which the AC50 was 16.2 µM (active). On the same count and under the same terms, in the case of `Cc1cc(C2(c3cc(C)c(O)cc3C)OS(=O)(=O)c3ccccc32)c(C)cc1O` it was 24.2 µM (active). Regarding `Cc1ccc(S)cc1`, the call was inactive. As to `CC(C)(C)c1n[nH]c(=S)n(N)c1=O`, the AC50 was 44.2 µM (active). The same measure, in the same setting: in the case of `CCCc1ccccc1O` it was 56 µM (active). In the case of `Cc1ccc(C(=O)O)o1`, the result was inactive. Same read-out and setting: in the case of `CCCCN` it was “inactive”. Take `Cc1ccc(C=O)s1`: the AC50 is 35.7 µM (active). `CC1CCC(C(C)CS)CC1S` (stereo not given): the AC50 is 2.54 µM (active). On the same count and under the same terms, for `C=C(C)C(=O)O[C@H]1C[C@@H]2CC[C@@]1(C)C2(C)C` the value was 26.5 µM (active). With `Nc1cc(N)cc(C(=O)O)c1`, the compound was classed as inactive. Same read-out and setting: for `CN(C)C(=N)N=C(N)N` the value was “inactive”. For `CCN(CC)CCOC(=O)c1ccc(N)cc1`, the AC50 was 45.9 µM (active). As for `CC(O)C(C)O` (stereo not given), the result was inactive. On the same count and under the same terms, in the case of `CN(C)CCCN` it was “inactive”.

Regarding `CC1CC(OC(=O)c2ccccc2O)CC(C)(C)C1` (stereo not given), the AC50 is 25.8 µM (active). Consider `O=C(O)CCCCC1CCSS1` (stereo not given), for which the outcome was inactive. With `Cc1ccc(O)c(C(C)(C)C)c1`, the AC50 is 25.1 µM (active).

For `CSc1nc(NC2CC2)nc(NC(C)(C)C)n1`, the AC50 is 0.911 µM (active). Consider `NC(=O)NC1NC(=O)NC1=O` (stereo not given), for which the compound was classed as inactive. Same read-out and setting: for `CC(=O)O[C@H](CC(=O)[O-])C[N+](C)(C)C` the value was “inactive”; for `Clc1sc(Cl)c(Cl)c1Cl`, “inactive”. Same read-out and setting: in the case of `NC(=O)Nc1ccc(Cl)cc1` it was “inactive”.

As to `CC1=CCC(O)(C(C)C)CC1` (stereo not given), the AC50 was 39.1 µM (active). For `Cc1cccc(C)c1[N+](=O)[O-]`, the call was inactive.
